In PubChem BioAssay (Tox21):
Where “and” joins values, the source holds several entries; their conditions need not be identical. Equal values may be shown once. Records with an inconclusive call do not appear. Calls of active or inactive are those of the source. Calls come from the whole dose curve; as a rule, active = well fitted inhibition curve with a large enough effect in the repeat runs; inconclusive = weak or mixed curves; inactive = no such curve, though single readings can be large or run the other way.

These molecules were tested against Cytochrome P450 1A2 (Homo sapiens) (UniProt P05177) (assay: Cytochrome P450 Family 1 Subfamily A Member 2 (CYP1A2) small molecule antagonists: luciferase reporter qHTS assay (AID 1671199; note: nearly all actives have a fitted effect of over 50% in size)). Details: P450-Glo CYP1A2 enzyme, luciferin luminescence, 1 h; series mostly up to 115 µM; activity change, negative = inhibition: at the top concentration.
Method in brief: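 P450-Glo CYP1A2, 1536-well qHTS: enzyme/proluciferin substrate + cpd (DMSO), 10 min RT; NADPH regen, 1 h RT; detection reagent, 20 min; luminescence, RLU.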
% is set by controls: 0 for no effect and ±100 for the full control effect; potency is the fitted concentration of half-maximal effect.

Cytochrome P450 1A2 (Homo sapiens), sequence (P05177 whole entry, looked up): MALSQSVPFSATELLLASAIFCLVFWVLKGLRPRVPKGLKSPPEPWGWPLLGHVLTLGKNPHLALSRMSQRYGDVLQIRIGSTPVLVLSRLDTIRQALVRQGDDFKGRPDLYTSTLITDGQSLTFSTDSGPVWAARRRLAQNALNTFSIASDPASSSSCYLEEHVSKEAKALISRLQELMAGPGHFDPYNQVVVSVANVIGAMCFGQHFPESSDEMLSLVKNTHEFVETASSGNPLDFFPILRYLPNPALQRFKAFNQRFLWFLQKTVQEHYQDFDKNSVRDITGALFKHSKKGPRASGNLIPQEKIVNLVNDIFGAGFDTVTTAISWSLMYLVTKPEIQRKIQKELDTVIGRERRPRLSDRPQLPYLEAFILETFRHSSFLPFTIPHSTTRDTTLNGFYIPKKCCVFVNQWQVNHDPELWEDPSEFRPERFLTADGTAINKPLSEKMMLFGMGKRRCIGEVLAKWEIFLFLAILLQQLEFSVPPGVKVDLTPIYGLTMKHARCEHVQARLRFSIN

Row | SMILES | Potency | activity change, negative = inhibition
1 | CC(COC(=O)c1ccccc1)OC(=O)c1ccccc1 (configuration not stated) | 5.64 µM (active) | 
2 | O=C[C@H](O)[C@H](O)[C@H](O)CO |  | -14.5% (inactive)
3 | Cn1cccc1 |  | -14.1% (inactive)
4 | CCCCN(C)C |  | -9.92% (inactive)
5 | CCOCOCC |  | -16.1% (inactive)
6 | CC(C)=CCCC(C)O (configuration not stated) |  | -8.9% (inactive)
7 | CCOC(OCC)C(=O)c1ccccc1 | 31.7 µM (active) | 
8 | CCc1c(Br)c(Br)c(Br)c(Br)c1Br | 11.2 µM (active) | 
9 | CCNc1nc(NC(C)CC)nc(OC)n1 (configuration not stated) | 25.2 µM (active) | 
10 | CC(=O)C=O |  | -15.6% (inactive)
11 | CN(C)CCN1CCOCC1 |  | -12.9% (inactive)
12 | O=C=NCc1cccc(CN=C=O)c1 |  | -18.9% [at 23.6 µM] (inactive)
13 | c1ccc(Nc2cccc3ccccc23)cc1 | 6.41 µM (active) and 17.8 µM (active) | 
14 | CC1(C)C(=O)N(Br)C(=O)N1Br |  | -22.4% (inactive)
15 | CCCCCCCCCCCCCCCC |  | -21% (inactive)
16 | CCC(=O)CC(C)CC (configuration not stated) |  | -14.4% [at 0.435 µM] (inactive)
17 | CCCCCCCC/C=C\CCCCCCCC(=O)N(C)CC(=O)O |  | -6.65% (inactive)
